# Only some compounds are listed: those with a hit (about 4.7% of all), similar ones and a draw of the others.
# D1 antag: antagonists of human D1 dopamine receptor; HEK293 TREx D1 cells, calcium flux, dopamine EC80; hits give low values; activity change, negative = inhibition, % at 10 µM; 360,000 compounds, 3.2% hits; in the data active = activity change below about -30%; also: % is scaled to controls: 0 for no effect and ±100 for the full control effect
#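 Calcium flux readout: force-coupled, inducible Hek293 Trex D1 line, cells induced overnight at 30 C with tetracycline, dye-loaded 30–90 min at RT. Antagonism scored against EC80 dopamine challenge given 180 s after compound.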
# TRHR agonist: agonists of human TRH receptor; TRHR cells, calcium flux fluo-8, FDSS agonist mode; activation, % at 2 µM; 360,000 compounds, 0.18% hits; also: 0% is about no effect
# Target sequence (P34981 whole entry, looked up): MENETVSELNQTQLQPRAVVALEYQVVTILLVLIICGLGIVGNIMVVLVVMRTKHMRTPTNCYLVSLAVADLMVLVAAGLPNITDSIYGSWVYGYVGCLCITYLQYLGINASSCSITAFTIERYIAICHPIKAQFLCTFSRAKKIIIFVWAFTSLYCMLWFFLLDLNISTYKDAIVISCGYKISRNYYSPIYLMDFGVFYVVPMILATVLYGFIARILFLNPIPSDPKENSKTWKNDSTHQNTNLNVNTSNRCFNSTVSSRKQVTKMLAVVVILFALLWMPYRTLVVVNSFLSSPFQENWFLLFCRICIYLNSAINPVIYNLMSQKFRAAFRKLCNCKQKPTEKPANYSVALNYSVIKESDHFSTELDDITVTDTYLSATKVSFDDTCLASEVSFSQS
#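 Agonist-mode FDSS calcium read (Ex 480/Em 530, 1 s cycles) in 1536-well TRHR cells with fluo-8 dye, after 10-cycle baseline and 23 nL compound addition; TRH at EC20 (10 nM final) added afterwards for the enhancer phase.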
# D1 agonist: agonists of human D1 dopamine receptor; activation, % at 2 µM; 360,000 compounds, 1% hits; P21728; HEK293 T-REx D1 cells, calcium flux, agonist mode; also: 0% is about no effect
#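 Inducible HEK293 T-REx D1 cells, force-coupled to calcium signalling, were plated at 4000 cells/well with tetracycline and held overnight at 30 C. After no-wash calcium dye loading, compound-evoked calcium rise over 180 s flagged agonists.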
# D1 PAM: enhances dopamine response at the human D1 receptor; HEK293 TREx D1 cells, calcium flux, dopamine EC20 potentiation; potentiation, % at 10 µM; 360,000 compounds, 0.036% hits; in the data active = potentiation above about 30%; also: 0% is about no effect
# TRHR PAM: TRH receptor (human) allosteric enhancement; enhancement, % at 2 µM; AID 493056; TRHR cells, fluo-8 calcium fluorescence, EC20 TRH enhancement; 360,000 compounds, 0.66% hits; in the data active = enhancement above about 30%; also: 0% is about no effect
#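 Enhancer read-out: after compound pinning and an initial kinetic agonist-mode read, an EC20 of TRH (10 nM final) was injected and fluo-8 calcium signal (Ex 480/Em 530) followed at 1 s/cycle for 100 cycles in TRHR-expressing cells.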
# Numbers without * were called inactive; · = not tested or not shown; ! = not confirmed by another sample. Rule as the data show it, unless noted: active = activation above about 30%; inactive = the rest.
SMILES,D1 antag,TRHR agonist,D1 agonist,D1 PAM,TRHR PAM
CCCC(CCC)C(=O)Nc1cccc(-c2nc3cccnc3s2)c1C,6.7,-0.1,4.7,-0.8,16.2
Cc1ccc(NC(=O)C(Cc2ccccc2)NS(=O)(=O)c2cccs2)cc1Cl (centres undefined),-41.5*,1.8,6.0,0.5,5.9
CCOC(=O)c1sc(=S)n(-c2ccccc2)c1N,23.3,-0.1,3.8,-2.2,7.6
CCC(C)NC(=O)C1CCN(S(=O)(=O)c2cccc3nonc23)CC1 (centres undefined),-3.3,0.2,-2.9,3.0,31.2*
CCOC(=O)c1c(C)n(-c2ccc(OC)cc2)c2ccc(O)c(CN(C)C)c12,4.8,2.8,13.7,-0.4,-7.8
CCOC(=O)N1CCN(c2c(N3CCN(c4ccccc4OC)CC3)c(=O)c2=O)CC1,-32.6*,-1.0,-0.3,-3.3,-10.7
CCOC(=O)/C=C1\CN(C(C)c2ccccc2)S(=O)(=O)c2ccccc21 (centres undefined),-4.2,0.2,-0.5,-2.5,-1.9
Cc1ccc(OCCCCn2c(-c3ccc(Cl)cc3)nc3ccccc3c2=O)cc1,-3.5,-0.2,2.5,-1.7,12.1
CCC1CCCCN1S(=O)(=O)c1ccc(N2CCCCS2(=O)=O)cc1 (centres undefined),-9.7,-0.3,5.6,-0.1,2.8
COC(=O)c1scc(S(=O)(=O)c2ccccc2)c1N,4.6,-0.1,4.7,1.4,6.4
Fc1cccc(Cl)c1Cn1nnc(-c2ccc3c(c2)OCO3)n1,13.9,0.9,18.0,0.2,-2.1
Cc1cccc(NC(=O)COc2cccc3c2CCN(C)C3=O)c1,7.9,0.3,11.6,-4.2,5.6
Cn1cc(/C=C2\SC(=S)N(NC(=O)c3ccccc3)C2=O)c2ccccc21,-12.0,23.5,74.6*,-0.5,-0.2
CC(C)(C)CN1C(N)=NC[C@@H]1Cc1ccc(O)cc1,-44.8*,-0.5,1.9,-0.3,-5.1
O=C(C1CCN(c2ncnc3c2nc2n3CCCCC2)CC1)N1CCN(c2cccc(Cl)c2)CC1,-30.6*!,-0.9,7.5,-2.5,6.0
COc1ccc(C(NC(=O)CN2C(=O)NC3(CCc4ccccc43)C2=O)c2ccc(OC)cc2)cc1 (centres undefined),-7.4,1.3,2.1,-6.8,1.7
COc1ccc(N(C)S(=O)(=O)c2ccc3c(c2)CCN3C(=O)C2CC2)c(OC)c1,3.3,-1.2,11.7,-4.9,-0.9
CC(C)(C)c1ccc(C(=O)NCC(c2cccnc2)N2CCc3ccccc3C2)cc1 (centres undefined),7.1,-1.1,2.6,1.4,1.3
CC(C)(C)n1nnnc1C(c1cccnc1)N(Cc1ccccc1)Cc1ccco1 (centres undefined),-10.1,-1.0,2.5,-4.5,10.1
CCS(=O)(=O)c1ncc(Cl)c(C(=O)Nc2ccc(S(=O)(=O)N3CCC(C)CC3)cc2)n1,-65.5*,0.1,1.8,-12.6,18.9
O=C(Cn1c(=O)n(Cc2ccco2)c(=O)c2oc3ccccc3c21)Nc1ccc(F)cc1F,4.5,0.4,1.8,0.7,2.4
CCCN(C(=O)c1cc2c(=O)n(CC)c3ccccc3c2s1)c1ccccc1F,-3.1,0.0,1.4,1.0,-0.6
O=C(OCC(=O)N1CCC(Cc2ccccc2)CC1)c1ccc(CO)cc1,-13.5,4.0,4.5,-11.2,4.1
CCC(=O)N1CCc2cc(CNC(=O)C(CC)c3ccccc3)ccc21 (centres undefined),10.6,-0.8,-0.7,-3.0,0.2
Cc1ccc(S(=O)(=O)N(Cc2ccc(F)cc2)Cc2ccco2)cc1,-33.0*,1.0,7.7,-9.7,-7.0
SMILES,D1 antag,TRHR agonist,D1 agonist,D1 PAM,TRHR PAM
O=C(CNC(=O)c1ccccc1)N/N=C/c1ccccc1Cl,-3.3,-0.3,0.2,31.8*,-5.6
COCCNC(=S)N1CCCN(c2nc3cc(C)ccc3cc2C#N)CC1,-20.7,0.0,3.5,-3.2,0.3
CS(=O)(=O)c1ccccc1-c1csc(N2CCC(C(N)=O)CC2)n1,-29.7,0.1,3.5,0.4,8.3
CCOc1ccccc1NC(=O)CSc1cc(=O)n(CC)c2ccccc12,-6.6,-0.3,19.7,3.5,-6.5
CO/N=C\CC(=O)Nc1ccc(Cl)c(Cl)c1,-30.3*,0.3,6.4,-5.8,4.8
O=C1CC(c2ccco2)Cc2nc(NCC3CCCO3)ncc21 (centres undefined),-32.3*,0.3,-0.1,-3.5,2.3
COc1ccccc1-n1nnnc1SCC(=O)NCC1(N2CCOCC2)CCCCC1,18.4,-0.6,0.6,0.6,-8.7
CC(C)(C)c1ccc(S(=O)(=O)NC(Cc2ccccc2)C(=O)O)cc1 (centres undefined),-32.5*,0.1,3.5,0.0,-5.7
O=C(NCc1cccs1)C1CCCN(S(=O)(=O)c2cnc[nH]2)C1 (centres undefined),-2.5,0.3,4.2,·,6.8
Cc1cccc(Nc2nc(C#N)nc(NC3CCCC3)n2)c1,-8.0,0.9,11.1,-4.1,-2.2
Cc1cc(C)c2oc(-c3cccc(NC(=O)c4ccc(Br)o4)c3)nc2c1,-0.4,0.1,-0.7,2.8,-0.5
Cc1ccc(C(=O)Nc2ccccc2Sc2ccccc2)cc1,-8.1,0.4,4.1,-6.3,0.3
CCC(=O)Oc1ccc2ccccc2c1CNC(=O)c1ccccc1,-39.8*,-1.6,1.6,4.7,6.4
CN(C)CCCC1(c2ccc(F)cc2)OCc2cc(C#N)ccc21 (centres undefined),-52.5*!,0.2,8.9,-2.5,-3.8
Cc1cc(=O)oc2cc(OC(=O)c3cncc(Br)c3)ccc12,-44.7*,0.5,3.8,-0.8,-1.6
CCOC(=O)N1CCC(N2C(=O)c3ccc(C(=O)Nc4ccc(OC)c(OC)c4)cc3C2=O)CC1,1.8,0.6,3.0,-2.4,0.4
Cn1cnc2c(=O)oc3ccc(S(=O)(=O)N4CCN(c5ccccc5F)CC4)cc3c21,-6.1,-0.9,-0.5,-1.9,9.6
CCN(CC)CCNC(=O)CCc1c(C)nc2c(c(C)nn2-c2ccc(C)cc2)c1C,2.8,-0.9,16.5,-15.5,30.1*
Cc1cc(C)c(OCC(=O)Nc2ccc3c(c2)OCO3)cc1C,3.9,-0.9,124.4*,17.6,-2.4
Cc1cccc(NC(=O)CSc2nc(-c3cccs3)cc(C(F)(F)F)c2C#N)c1C,-0.3,13.8,48.7*,-1.6,-2.5
CC(C)CS(=O)(=O)c1oc(-c2ccc(F)cc2)nc1S(=O)(=O)c1ccccc1,11.4,1.3,6.4,0.3,-1.9
O=C(CNC(=O)C12CC3CC(CC(C3)C1)C2)NCc1ccccc1,2.1,0.0,1.4,1.5,-1.4
Cc1ccccc1OCCn1c(=N)n(C(C)C)c2ccccc21,-9.5,0.5,43.2*,-2.4,3.7
CC1CCN(CCOc2cc(Cl)ccc2Cl)CC1,-59.0*,-0.7,3.8,-4.2,23.5
COc1cc2nc(SCC(=O)Nc3ccc(F)cc3)n3nc(CCn4c(C)nc5ccccc54)nc3c2cc1OC,1.5,-0.6,3.2,0.6,0.1
O=C(CCC(=O)c1ccc(Cl)s1)Nc1ncccc1O,4.1,-0.1,6.7,·,0.9

# Assay outcomes as filed in PubChem.
